Assay results taken from PubChem BioAssay.
Values without a mark were called inactive. The rule behind the calls is not given here.

What follows are compounds tested against Pantothenate synthetase (Mycobacterium tuberculosis (strain ATCC 25618 / H37Rv)) (UniProt P9WIL5) (assay: Coupled enzyme confirmation of inhibitors against recombinant Mtb PanC (AID 375;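 note: 0% = full reaction with vehicle and 100% = no enzyme background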)). Conditions: coupled enzyme assay; at 10 µM, active compounds read high.
Sequence of Pantothenate synthetase (Mycobacterium tuberculosis (strain ATCC 25618 / H37Rv)) (P9WIL5 whole entry, looked up): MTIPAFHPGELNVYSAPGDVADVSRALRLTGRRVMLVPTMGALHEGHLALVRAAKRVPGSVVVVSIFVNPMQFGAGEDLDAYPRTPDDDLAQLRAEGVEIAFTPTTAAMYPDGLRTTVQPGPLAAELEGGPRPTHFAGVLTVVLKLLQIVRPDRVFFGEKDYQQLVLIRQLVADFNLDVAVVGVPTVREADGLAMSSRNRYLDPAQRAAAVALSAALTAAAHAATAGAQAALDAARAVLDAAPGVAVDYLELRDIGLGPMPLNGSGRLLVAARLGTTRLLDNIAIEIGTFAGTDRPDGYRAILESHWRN
For COc1cc(-c2nc(S(=O)(=O)c3ccccc3)c(N3CCOCC3)o2)cc(OC)c1OC, the inhibition was 8%. O=C(CS(=O)(=O)c1cn(Cc2ccc(Cl)cc2)c2ccccc12)N1CCCC1 gave an inhibition of 6%. CN1C(=O)C(O)(CC(=O)c2ccccc2O)c2cc(Br)ccc21 (stereo not given) gave an inhibition of 0%. Cn1c(=O)[nH]c2cc3ccccc3cc21 showed an inhibition of 0%. CC1Cc2ccccc2N1C(=O)C12CCC(C)(C(=O)C1)C2(C)C (stereo not given) gave an inhibition of 3%. For CCOC(=O)Cn1nnnc1CN(Cc1ccc(OC)cc1)Cc1cc2cc(C)ccc2[nH]c1=O, the inhibition was 1%. For Cc1cc(NC(=O)Cn2cnc3c(cnn3C(C)(C)C)c2=O)no1, the inhibition was 3%. Compound COc1cc(/C=N/n2c(C)nnc2C)cc(OC)c1OC has an inhibition of 4%. With C=C(C)C1Cc2c(C)nn(-c3nc(C)cc(C)n3)c2C1 (stereo not given) the inhibition was 0%. Work on CC1CCN(c2nc3c(c(=O)[nH]c(=O)n3C)n2CCSc2ncccn2)CC1 yielded an inhibition of 0%. CCn1nc(CC(=O)Nc2nnc(CC(=O)N3CCCCC3)s2)c2ccccc2c1=O showed an inhibition of 0%. O=C(Nc1ccccc1)c1ccc(NCC2CCCO2)c(S(=O)(=O)N2CCOCC2)c1 (stereo not given) showed an inhibition of 0%. COc1ccccc1CN1CC(C(=O)NCc2cccnc2)CC1=O (stereo not given) showed an inhibition of 2%. Work on CC(NCc1ccco1)C(=O)N1CCc2ccccc2C1 (stereo not given) yielded an inhibition of 5%. Cc1ccc(OCc2nnc(SCC(=O)N3CCOCC3)n2C)cc1 gave an inhibition of 0%. c1ccc2c(c1)Cc1cc(CN3CCOCC3)ccc1-2 was tested, and the inhibition was 3%. C=CCOc1nc2c(c(=O)n(C)c(=O)n2C)n1Cc1c(Cl)cccc1Cl was tested, and the inhibition was 1%. CC(C)[C@H](NC(=O)NC1CCCC1)C(=O)O was tested, and the inhibition was 0%. Compound CCN(CC)CCN1C(=O)C(O)=C(C(=O)c2cccs2)C1c1ccc(C)o1 (stereo not given) has an inhibition of 0%. CCOC(=O)c1nnn(-c2nonc2N)c1CN1CCc2ccccc2C1 gave an inhibition of 2%. CCOc1cc(C2C(C(=O)OC(C)C)=C(C)N=C3SCCC(=O)N32)ccc1OC(C)=O (stereo not given) was tested, and the inhibition was 0%. Work on CCn1c(=O)cc(SCC(=O)N2CCN(C3CCCCC3)CC2)c2ccccc21 yielded an inhibition of 2%. With CC(=O)Nc1ccc(OC(=O)c2cccnc2)cc1 the inhibition was 0%. Work on CCCCCCC(=O)c1c(C)[nH]c(C(=O)OCC)c1C yielded an inhibition of 1%. Work on Cc1ccc(-n2ncc3c(N4CCCC(C)C4)ncnc32)c(C)c1 (stereo not given) yielded an inhibition of 5%. COc1ccc(N(CC(=O)N2CCCCC2)S(=O)(=O)c2ccccc2)c(OC)c1 gave an inhibition of 0%. Cc1ccccc1-n1c(Cn2c(=O)sc3ccccc32)nnc1SCC(N)=O gave an inhibition of 3%. CC(=O)Nc1cccc(NC(=O)CSc2nnnn2C)c1 was tested, and the inhibition was 0%. Nc1[nH]nc2nc(N3CCCC3)nc(-c3ccccc3)c12 showed an inhibition of 0%. Cc1ccc(N(Cc2ccco2)C(=O)c2cccc(S(=O)(=O)N(C)C)c2)cc1 was tested, and the inhibition was 5%. In the case of O=C(Nc1nc2c(s1)CCc1ccccc1-2)c1cccs1, the inhibition is reported as 8%. For COc1ccccc1OCC(=O)Nc1ccc(S(=O)(=O)Nc2nc(C)cc(C)n2)cc1, the inhibition was 1%. In the case of CCc1nnc(-n2nc(C)cc2-c2ccccc2)n1N, the inhibition is reported as 3%. In the case of CC12COC3(C(=O)Nc4ccc(Cl)cn4)CC1CCC32C (stereo not given), the inhibition is reported as 0%. With CN(C)c1ccc(/C(=N\O)c2ccccc2)cc1 the inhibition was 0%. CN(CCO)CC(O)Cn1cnc2c1c(=O)n(C)c(=O)n2C (stereo not given) (tested in a mixture with another compound) gave an inhibition of 0%. Cc1cc(C(F)(F)F)nc(SCC(=O)NC2=NC(=O)C(C)S2)n1 (stereo not given) was tested, and the inhibition was 2%. In the case of Cc1ccc(F)cc1NC(=O)C1CCCN(c2ncccn2)C1 (stereo not given), the inhibition is reported as 7%. Compound COc1cc(C)c(Br)cc1S(=O)(=O)N1CCOCC1 has an inhibition of 2%. In the case of O=C(NC1CCCc2ccccc21)c1ccc(CNc2c(N3CCOCC3)c(=O)c2=O)cc1 (stereo not given), the inhibition is reported as 0%.
